# Experimental data taken from ChEMBL document CHEMBL1961873, “Compounds: GSK PKIS; Assays: Nanosyn kinase panel” (2012).
# Key:
# [1] = target: T1, Serine/threonine-protein kinase TBK1 (Homo sapiens) (UniProt Q9UHD2); details: at 1 µM;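 further: values are mean inhibition of TBK1, screened as part of the GSK published kinase inhibitor set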
# T1 sequence (whole entry): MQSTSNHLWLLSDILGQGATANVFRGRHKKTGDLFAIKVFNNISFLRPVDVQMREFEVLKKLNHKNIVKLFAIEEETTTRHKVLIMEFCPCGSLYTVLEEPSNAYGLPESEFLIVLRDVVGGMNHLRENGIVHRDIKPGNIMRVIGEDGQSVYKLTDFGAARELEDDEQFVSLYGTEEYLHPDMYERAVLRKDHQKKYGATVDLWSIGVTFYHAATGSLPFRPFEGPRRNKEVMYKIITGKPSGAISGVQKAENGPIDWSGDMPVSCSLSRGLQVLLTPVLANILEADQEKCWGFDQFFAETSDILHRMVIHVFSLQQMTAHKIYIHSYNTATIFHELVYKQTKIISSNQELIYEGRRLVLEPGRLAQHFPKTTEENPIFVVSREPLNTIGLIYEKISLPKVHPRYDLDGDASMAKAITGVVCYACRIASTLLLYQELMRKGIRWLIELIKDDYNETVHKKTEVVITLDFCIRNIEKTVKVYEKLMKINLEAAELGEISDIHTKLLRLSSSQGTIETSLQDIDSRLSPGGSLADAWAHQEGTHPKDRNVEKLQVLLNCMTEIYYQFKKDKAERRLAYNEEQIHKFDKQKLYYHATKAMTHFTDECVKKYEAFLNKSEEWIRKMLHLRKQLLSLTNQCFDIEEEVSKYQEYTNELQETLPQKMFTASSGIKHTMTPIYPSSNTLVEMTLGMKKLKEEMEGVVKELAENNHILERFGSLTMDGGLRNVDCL
# [2] = target: T2, Testis-specific serine/threonine-protein kinase 1 (Homo sapiens) (UniProt Q9BXA7); details: at 0.1 µM
# T2 sequence (whole entry): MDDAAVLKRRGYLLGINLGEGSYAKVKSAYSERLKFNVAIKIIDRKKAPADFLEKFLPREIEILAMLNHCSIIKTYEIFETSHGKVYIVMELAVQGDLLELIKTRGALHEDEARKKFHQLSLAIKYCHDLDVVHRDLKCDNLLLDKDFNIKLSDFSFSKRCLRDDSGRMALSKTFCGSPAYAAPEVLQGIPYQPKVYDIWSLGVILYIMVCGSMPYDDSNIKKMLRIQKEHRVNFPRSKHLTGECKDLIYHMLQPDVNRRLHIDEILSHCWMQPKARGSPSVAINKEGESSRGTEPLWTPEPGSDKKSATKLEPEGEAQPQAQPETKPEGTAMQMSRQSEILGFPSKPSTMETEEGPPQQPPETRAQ
# [3] = target: T2, Testis-specific serine/threonine-protein kinase 1 (Homo sapiens); details: at 1 µM
# [4] = target: T3, Testis-specific serine/threonine-protein kinase 2 (Homo sapiens) (UniProt Q96PF2); details: at 0.1 µM
# T3 sequence (whole entry): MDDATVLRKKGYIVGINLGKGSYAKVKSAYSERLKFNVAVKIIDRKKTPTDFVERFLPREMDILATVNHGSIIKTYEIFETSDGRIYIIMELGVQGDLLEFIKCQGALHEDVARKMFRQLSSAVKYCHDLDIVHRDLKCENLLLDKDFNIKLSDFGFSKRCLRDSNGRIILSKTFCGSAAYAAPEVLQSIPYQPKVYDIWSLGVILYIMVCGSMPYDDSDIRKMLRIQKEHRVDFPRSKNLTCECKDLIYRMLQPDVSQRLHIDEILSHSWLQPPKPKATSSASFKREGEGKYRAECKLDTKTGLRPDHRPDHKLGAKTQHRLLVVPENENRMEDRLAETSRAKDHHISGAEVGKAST
# [5] = target: T3, Testis-specific serine/threonine-protein kinase 2 (Homo sapiens); details: at 1 µM
# [6] = target: Casein kinase I isoform alpha (Homo sapiens) (UniProt P48729); details: at 0.1 µM
# Chain of Casein kinase I isoform alpha (Homo sapiens) (P48729 2-337 limits assumed): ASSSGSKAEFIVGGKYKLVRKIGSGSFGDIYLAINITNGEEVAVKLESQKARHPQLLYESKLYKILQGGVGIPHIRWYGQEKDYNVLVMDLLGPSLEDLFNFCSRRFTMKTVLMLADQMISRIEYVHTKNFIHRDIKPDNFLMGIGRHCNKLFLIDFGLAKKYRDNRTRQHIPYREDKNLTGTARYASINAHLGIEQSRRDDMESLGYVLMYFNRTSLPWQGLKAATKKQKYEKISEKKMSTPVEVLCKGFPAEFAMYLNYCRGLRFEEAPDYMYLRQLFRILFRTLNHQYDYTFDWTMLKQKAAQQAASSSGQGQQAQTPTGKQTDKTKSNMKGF
# [7] = target: Casein kinase I isoform alpha (Homo sapiens) (UniProt P48729); details: at 1 µM
# [8] = target: Casein kinase I isoform gamma-1 (Homo sapiens) (UniProt Q9HCP0); details: at 0.1 µM
# Chain of Casein kinase I isoform gamma-1 (Homo sapiens) (Q9HCP0 whole entry, looked up, canonical isoform): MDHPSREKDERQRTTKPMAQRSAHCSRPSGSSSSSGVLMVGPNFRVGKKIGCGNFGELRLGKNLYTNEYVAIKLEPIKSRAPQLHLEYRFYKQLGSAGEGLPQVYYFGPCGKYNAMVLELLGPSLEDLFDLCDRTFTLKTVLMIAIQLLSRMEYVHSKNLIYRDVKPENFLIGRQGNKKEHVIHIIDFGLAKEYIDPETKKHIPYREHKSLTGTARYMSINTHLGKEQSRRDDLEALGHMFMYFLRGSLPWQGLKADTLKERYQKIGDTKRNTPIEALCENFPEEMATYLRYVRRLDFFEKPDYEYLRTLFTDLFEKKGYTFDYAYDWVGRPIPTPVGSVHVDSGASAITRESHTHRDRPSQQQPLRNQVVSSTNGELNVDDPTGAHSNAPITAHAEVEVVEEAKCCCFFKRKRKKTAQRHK
# [9] = target: Casein kinase I isoform gamma-1 (Homo sapiens) (UniProt Q9HCP0); details: at 1 µM
# [10] = target: Casein kinase I isoform gamma-2 (Homo sapiens) (UniProt P78368); details: at 0.1 µM
# Chain of Casein kinase I isoform gamma-2 (Homo sapiens) (P78368 whole entry, looked up, canonical isoform): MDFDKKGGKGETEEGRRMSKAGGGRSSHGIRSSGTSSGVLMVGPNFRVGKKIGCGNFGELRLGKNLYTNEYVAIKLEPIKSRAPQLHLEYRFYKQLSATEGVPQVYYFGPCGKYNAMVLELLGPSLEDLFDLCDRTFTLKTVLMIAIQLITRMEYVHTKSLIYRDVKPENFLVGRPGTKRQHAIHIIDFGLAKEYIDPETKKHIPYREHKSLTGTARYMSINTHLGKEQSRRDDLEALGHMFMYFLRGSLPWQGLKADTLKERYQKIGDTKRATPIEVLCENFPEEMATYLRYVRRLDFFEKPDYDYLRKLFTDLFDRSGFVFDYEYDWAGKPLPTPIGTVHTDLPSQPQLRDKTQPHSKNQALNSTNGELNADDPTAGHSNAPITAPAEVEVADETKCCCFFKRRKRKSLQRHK
# [11] = target: Casein kinase I isoform gamma-2 (Homo sapiens) (UniProt P78368); details: at 1 µM
# [12] = target: Casein kinase I isoform gamma-3 (Homo sapiens) (UniProt Q9Y6M4); details: at 0.1 µM
# Chain of Casein kinase I isoform gamma-3 (Homo sapiens) (Q9Y6M4 whole entry, looked up, canonical isoform): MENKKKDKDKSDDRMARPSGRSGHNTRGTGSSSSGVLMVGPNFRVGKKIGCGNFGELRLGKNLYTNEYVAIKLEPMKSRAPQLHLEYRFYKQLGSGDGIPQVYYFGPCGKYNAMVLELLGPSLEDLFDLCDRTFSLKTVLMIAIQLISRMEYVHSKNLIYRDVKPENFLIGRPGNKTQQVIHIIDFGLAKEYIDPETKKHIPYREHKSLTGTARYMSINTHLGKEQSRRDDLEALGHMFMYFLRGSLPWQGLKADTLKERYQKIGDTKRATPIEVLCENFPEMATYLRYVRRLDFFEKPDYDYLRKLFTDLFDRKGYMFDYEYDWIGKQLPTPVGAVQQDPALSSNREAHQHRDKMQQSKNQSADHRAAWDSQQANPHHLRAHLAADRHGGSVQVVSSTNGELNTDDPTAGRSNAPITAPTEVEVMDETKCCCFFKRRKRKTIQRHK
# [13] = target: Casein kinase I isoform gamma-3 (Homo sapiens) (UniProt Q9Y6M4); details: at 1 µM
# [14] = target: Cyclin-dependent kinase 1 (Homo sapiens) (UniProt P06493); details: at 0.1 µM
# Chain of Cyclin-dependent kinase 1 (Homo sapiens) (P06493 whole entry, looked up): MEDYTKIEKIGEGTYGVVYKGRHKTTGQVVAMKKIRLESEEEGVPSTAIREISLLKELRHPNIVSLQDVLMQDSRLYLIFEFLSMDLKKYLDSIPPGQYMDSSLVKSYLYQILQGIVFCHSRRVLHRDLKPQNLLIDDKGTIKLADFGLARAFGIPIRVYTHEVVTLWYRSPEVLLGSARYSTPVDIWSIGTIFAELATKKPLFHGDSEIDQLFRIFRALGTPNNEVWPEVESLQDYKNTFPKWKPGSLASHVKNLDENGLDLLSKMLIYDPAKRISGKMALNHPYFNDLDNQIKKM
# [15] = target: Cyclin-dependent kinase 1 (Homo sapiens) (UniProt P06493); details: at 1 µM
# [16] = target: Cyclin-dependent kinase 2 (Homo sapiens) (UniProt P24941); details: at 0.1 µM
# [17] = target: Cyclin-dependent kinase 2 (Homo sapiens) (UniProt P24941); details: at 1 µM
# [18] = target: Cyclin-dependent kinase 2 (Homo sapiens) (UniProt P24941); details: at 0.1 µM; remark: listed apart in the source
# [19] = target: Cyclin-dependent kinase 2 (Homo sapiens) (UniProt P24941); details: at 1 µM; remark: listed apart in the source
# [20] = target: CDK3/Cyclin E (Homo sapiens) (UniProt P24864+Q00526); details: at 0.1 µM;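 further: reported percentages are mean inhibition values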
# Chain of CDK3/Cyclin E (Homo sapiens) (P24864 whole entry, looked up): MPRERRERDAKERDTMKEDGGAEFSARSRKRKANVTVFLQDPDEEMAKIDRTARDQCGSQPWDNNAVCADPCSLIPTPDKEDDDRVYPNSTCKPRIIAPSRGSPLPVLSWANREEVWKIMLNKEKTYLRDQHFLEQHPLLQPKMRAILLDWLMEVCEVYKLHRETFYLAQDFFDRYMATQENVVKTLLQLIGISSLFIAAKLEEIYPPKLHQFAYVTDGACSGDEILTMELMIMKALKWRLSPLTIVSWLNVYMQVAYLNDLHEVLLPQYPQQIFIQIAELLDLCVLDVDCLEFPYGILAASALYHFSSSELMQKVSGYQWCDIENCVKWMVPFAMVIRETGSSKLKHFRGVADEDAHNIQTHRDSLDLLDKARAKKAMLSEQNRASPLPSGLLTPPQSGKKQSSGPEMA
# Chain of CDK3/Cyclin E (Homo sapiens) (Q00526 whole entry, looked up): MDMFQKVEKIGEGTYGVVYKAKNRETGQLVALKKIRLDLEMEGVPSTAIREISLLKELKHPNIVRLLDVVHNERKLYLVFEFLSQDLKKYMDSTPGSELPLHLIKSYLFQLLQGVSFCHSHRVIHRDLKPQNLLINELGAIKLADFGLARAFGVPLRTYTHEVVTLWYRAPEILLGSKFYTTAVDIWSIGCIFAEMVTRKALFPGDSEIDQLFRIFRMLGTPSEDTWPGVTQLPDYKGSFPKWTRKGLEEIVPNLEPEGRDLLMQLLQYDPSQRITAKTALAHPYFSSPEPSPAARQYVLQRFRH
SMILES,inhibition [1],inhibition [2],inhibition [3],inhibition [4],inhibition [5],inhibition [6],inhibition [7],inhibition [8],inhibition [9],inhibition [10],inhibition [11],inhibition [12],inhibition [13],inhibition [14],inhibition [15],inhibition [16],inhibition [17],inhibition [18],inhibition [19],inhibition [20]
Cc1ccc(NC(=O)c2ccnc(N3CCCC3)c2)cc1-c1ccc(C(=O)NCC2CC2)cc1,8.32%,3.77%,3.59%,1.08%,1.39%,5.28%,2.01%,0.99%,3.3%,-0.87%,2.39%,0.96%,2.49%,-0.58%,2.14%,-0.92%,2.88%,6.57%,6.44%,9.73%
O=C1NC(=O)C(c2ccccc2Cl)=C1Nc1cccc(O)c1,6.91%,1.56%,1.53%,1.05%,-1.27%,4.13%,2.81%,2.54%,3.11%,1.14%,2.79%,0.98%,1.47%,2.95%,21%,3.51%,20.6%,3.32%,18.7%,2.37%
CC1=C(C(=O)Nc2ccc3[nH]ncc3c2)C(c2ccc3ccccc3c2)CC(=O)N1 (configuration not stated),4.09%,1.35%,1.04%,1.35%,0.44%,1.57%,3.29%,1.69%,3.15%,1.16%,1.9%,0.93%,3.24%,0.76%,2.25%,2.98%,9.64%,3.36%,14.2%,0.42%
CCn1c(-c2nonc2N)nc2ccncc21,1.82%,2.36%,1.75%,0.59%,-0.93%,0.34%,1.43%,0.65%,-0.84%,0.24%,0.81%,-0.09%,1.21%,0.77%,1.88%,1.3%,4.47%,1.11%,4.8%,2.26%
CCn1c(-c2nonc2N)nc2cncc(C(=O)N3CC[C@H](N)C3)c21,19.7%,7.36%,18.9%,3.56%,5.01%,–,–,3.59%,4.35%,3.12%,3.73%,2.49%,2.9%,0.41%,–,2.14%,-1.11%,2.3%,5.5%,5.34%
CC(=O)Nc1cccc(C#Cc2cncnc2Nc2ccc(OCc3cccc(F)c3)c(Cl)c2)n1,-0.27%,2.3%,4.75%,0.15%,5.54%,0.01%,-1.03%,-1.49%,-2.35%,-0.28%,-2.14%,-0.5%,-0.34%,-0.13%,-0.16%,-1.04%,-0.26%,-1.65%,-0.18%,1.2%
NS(=O)(=O)c1ccc(N/N=C2\C(=O)Nc3ccc(C(=O)NCCc4c[nH]cn4)cc32)cc1,26.8%,6.64%,11.2%,3.37%,1.67%,9.71%,8.41%,4.44%,9.85%,3.01%,9.23%,5.54%,16.4%,30.1%,76.1%,–,–,–,–,26.9%
COc1ccccc1Nc1ncc(-c2ccccc2)o1,2.91%,4.78%,4.46%,2.44%,2.11%,2.14%,2.52%,4.56%,5.25%,4.37%,3.85%,3.77%,5.78%,–,0.64%,2.24%,3.34%,1.7%,4.15%,-1.03%
CCn1c(-c2nonc2N)nc2cncc(C(=O)N3CCNCC3)c21,5.51%,4.82%,5.83%,2.4%,3.03%,6.74%,9.8%,5.02%,6.64%,4.43%,4.57%,3.46%,3.18%,2.63%,1.24%,3.94%,2.62%,3.71%,3.23%,-1.18%
Nc1nc(-c2ccc3c(c2)C(=Cc2cc(Br)c(O)c(Br)c2)C(=O)N3)cs1,0.36%,-0.52%,-0.1%,-1.49%,0.36%,-0.89%,-1.31%,-1.34%,-1.14%,-1.3%,-0.74%,-2.56%,0.95%,0.71%,–,1.38%,-0.83%,-0.42%,2.91%,0.55%
N#Cc1c(NC(=O)c2cccc3ccccc23)sc2c1CCCC2,6.64%,3.39%,2.26%,0.88%,0.92%,-0.66%,2.15%,2.73%,2.82%,2.2%,3.02%,2.06%,2.66%,1.07%,5.24%,4.98%,0.97%,5.24%,6.76%,2.56%
COC(=O)Nc1nc2cc(Oc3cccc(NC(=O)Nc4cc(C(F)(F)F)ccc4F)c3)ccc2[nH]1,4.23%,-0.26%,-0.63%,-0.42%,-1.58%,-1.03%,-0.8%,0.24%,0.48%,-0.21%,-0.35%,-2.32%,-1.3%,2.66%,0.7%,0.37%,-0.89%,0.62%,1.21%,-0.22%
CS(=O)(=O)CCNCc1nc(-c2ccc3ncnc(Nc4ccc(F)c(Cl)c4)c3c2)cs1,2.28%,1.9%,0.45%,0.45%,1.08%,0.89%,1.04%,1.14%,1.55%,1.92%,0.64%,2.39%,3.39%,-1.31%,-0.06%,0.75%,9.99%,0.06%,1.32%,0.76%
NC(=O)c1ccc(-c2nc(-c3ccccn3)c(-c3ccc4c(c3)OCO4)[nH]2)cc1,2.25%,2.68%,0.88%,1.76%,0.84%,13.1%,48.5%,1.97%,4.22%,1.5%,3.29%,1.05%,5.91%,0.26%,2.49%,–,–,–,–,3.35%
